Laboratory results taken from PubChem BioAssay (EPA / NIEHS).
Activity calls are given as the source filed them. The calls were made as follows: active = hit-call score of the fitted dose curve at least 0.9, where 1 is the maximum; inactive = score below 0.9.

Columns and labels:
[1] = target: Bile acid receptor (Homo sapiens) (UniProt Q96RI1); test: ATG_IR1_CIS: Attagene CIS-FACTORIAL HepG2 Assay for human Nuclear Receptor Subfamily 1 Group H Member 4 (NR1H4), IR1 submotif (AID 2282946); conditions: IR1 reporter transcription, actives raise or lower the signal
Bile acid receptor (Homo sapiens), sequence (Q96RI1 whole entry, looked up, the tested form may be a part): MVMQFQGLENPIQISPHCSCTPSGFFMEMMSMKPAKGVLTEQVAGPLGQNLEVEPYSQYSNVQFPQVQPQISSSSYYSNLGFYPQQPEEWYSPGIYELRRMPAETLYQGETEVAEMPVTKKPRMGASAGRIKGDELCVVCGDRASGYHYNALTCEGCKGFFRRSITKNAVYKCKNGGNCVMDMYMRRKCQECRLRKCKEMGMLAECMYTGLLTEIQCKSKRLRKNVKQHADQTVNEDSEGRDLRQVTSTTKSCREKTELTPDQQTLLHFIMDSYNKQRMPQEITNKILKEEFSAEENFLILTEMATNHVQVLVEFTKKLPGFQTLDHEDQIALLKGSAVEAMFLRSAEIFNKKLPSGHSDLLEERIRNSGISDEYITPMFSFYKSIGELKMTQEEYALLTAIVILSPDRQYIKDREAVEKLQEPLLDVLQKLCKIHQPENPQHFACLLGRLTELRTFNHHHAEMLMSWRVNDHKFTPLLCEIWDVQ
How it was run: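 Cells (human HepG2) carry transiently transfected cis-promoter reporter transcription units. Compounds are incubated 24 h, total RNA is reverse-transcribed and amplified, and labelled fragments are resolved by capillary electrophoresis. Curves use DMSO as baseline.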

[2] = ATG_GRE_CIS: Attagene CIS-FACTORIAL HepG2 Assay for human Glucocorticoid Response Elements (GRE) (AID 2282947); conditions: HepG2 GRE cis-reporter, Attagene multiplex mRNA; actives raise or lower the signal
How it was run: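 Assay uses human hepatoma HepG2 cells transfected with cis-promoter reporter units, exposed 24 h. mRNA from reporters detected by RT-PCR plus capillary electrophoresis; DMSO serves as negative control and baseline.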

[3] = ATG_ISRE_CIS: Attagene CIS-FACTORIAL HepG2 Assay for human Interferon Regulatory Factor 1 (IRF1) binding to an Interferon-Stimulated Response Element (ISRE) (AID 2282948); conditions: HepG2 ISRE cis-reporter (Attagene), mRNA transcription readout; actives raise or lower the signal
How it was run: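 Transiently transfected HepG2 cells carrying cis-element reporter units, dosed 24 hours. Reporter mRNA quantified by RT-PCR, fluorescent primer extension, HpaI digestion and capillary electrophoresis. Bidirectional fitting relative to DMSO.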

[4] = ATG_M_32_CIS: Attagene CIS-FACTORIAL HepG2 Assay for M32 Transcription Factor (Internal Marker) (AID 2282949); conditions: HepG2 Attagene cis-factorial M32 reporter, mRNA; actives raise or lower the signal;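 also: background control marker of the multiplexed CIS panel rather than a real target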
How it was run: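 Internal background marker read-out: RT-PCR/capillary electrophoresis fluorescence of reporter transcripts from transiently transfected HepG2 cells after 24 h chemical exposure. Activity fitted bidirectionally relative to DMSO negative control.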

[5] = ATG_M_06_CIS: Attagene CIS-FACTORIAL HepG2 Assay for M06 Transcription Factor (Internal Marker) (AID 2282950); conditions: HepG2 Attagene CIS-FACTORIAL M06 internal marker reporter; actives raise or lower the signal
How it was run: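 HepG2 liver cells, 24 h exposure. Reporter transcripts from transfected cis-element constructs quantified by RT-PCR/capillary electrophoresis fluorescence. Bidirectional curve fit against DMSO.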

[6] = target: Hypoxia-inducible factor 1-alpha (Homo sapiens) (UniProt Q16665); test: ATG_HIF1a_CIS: Attagene CIS-FACTORIAL HepG2 Assay for human Hypoxia Inducible Factor 1 (HIF1A) (AID 2282951); conditions: HepG2 Attagene cis-factorial HIF1a reporter transcription; actives raise or lower the signal
Hypoxia-inducible factor 1-alpha (Homo sapiens), sequence (Q16665 whole entry, looked up): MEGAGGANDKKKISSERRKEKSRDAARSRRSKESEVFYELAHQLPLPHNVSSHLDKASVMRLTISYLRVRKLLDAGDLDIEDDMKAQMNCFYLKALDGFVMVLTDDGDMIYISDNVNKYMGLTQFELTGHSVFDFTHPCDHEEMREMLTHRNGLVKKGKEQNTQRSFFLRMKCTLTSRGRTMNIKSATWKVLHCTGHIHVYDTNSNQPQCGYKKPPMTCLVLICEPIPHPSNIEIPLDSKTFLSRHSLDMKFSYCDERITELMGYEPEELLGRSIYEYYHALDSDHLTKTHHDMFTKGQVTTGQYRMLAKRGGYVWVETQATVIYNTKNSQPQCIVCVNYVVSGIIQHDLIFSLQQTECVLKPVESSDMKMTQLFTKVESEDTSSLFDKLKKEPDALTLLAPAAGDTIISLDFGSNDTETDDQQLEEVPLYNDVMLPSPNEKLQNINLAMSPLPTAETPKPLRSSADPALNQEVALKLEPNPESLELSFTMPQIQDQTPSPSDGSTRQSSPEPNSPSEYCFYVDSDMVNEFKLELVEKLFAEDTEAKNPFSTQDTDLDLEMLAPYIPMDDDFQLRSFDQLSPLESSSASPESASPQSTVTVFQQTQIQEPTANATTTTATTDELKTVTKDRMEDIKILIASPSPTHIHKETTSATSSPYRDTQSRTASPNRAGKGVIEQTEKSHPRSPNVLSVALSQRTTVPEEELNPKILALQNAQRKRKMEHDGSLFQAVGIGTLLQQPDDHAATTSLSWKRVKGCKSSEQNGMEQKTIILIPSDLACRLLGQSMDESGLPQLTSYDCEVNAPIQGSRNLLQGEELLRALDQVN
How it was run: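 In this multiplexed cell assay, HepG2 cells bearing transfected cis reporters are dosed for 24 h and reporter mRNA is read by RT-PCR plus capillary electrophoresis; signal increases and decreases are both scored against DMSO.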

[7] = ATG_MRE_CIS: Attagene CIS-FACTORIAL HepG2 Assay for human Metal Responsive Element (MRE) (AID 2282954); conditions: HepG2 MRE cis-reporter transcription, Attagene multiplex; actives raise or lower the signal
How it was run: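 After a 24 h chemical exposure, transiently transfected HepG2 cells yield RNA whose reporter sequences are amplified, FAM-labelled and sized by capillary electrophoresis. Curves are fitted bidirectionally relative to DMSO.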

[8] = ATG_PBREM_CIS: Attagene CIS-FACTORIAL HepG2 Assay for human Phenobarbital-responsive Enhancer Module (PBREM) (AID 2282955); conditions: HepG2 PBREM cis-reporter, Attagene multiplexed transcription; actives raise or lower the signal
How it was run: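 After a 24 h incubation with test chemical, transfected HepG2 cells yield total RNA; reporter-specific RT-PCR products are fluorescently labelled, HpaI-digested and resolved by capillary electrophoresis against ROX size standards.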

[9] = target: Paired box protein Pax-6 (Homo sapiens) (UniProt P26367); test: ATG_Pax6_CIS: Attagene CIS-FACTORIAL HepG2 Assay for human Paired Box 6 (PAX6) (AID 2282956); conditions: HepG2 CIS-FACTORIAL PAX6 reporter transcription, RNA readout; actives raise or lower the signal
Paired box protein Pax-6 (Homo sapiens), sequence (P26367 whole entry, looked up): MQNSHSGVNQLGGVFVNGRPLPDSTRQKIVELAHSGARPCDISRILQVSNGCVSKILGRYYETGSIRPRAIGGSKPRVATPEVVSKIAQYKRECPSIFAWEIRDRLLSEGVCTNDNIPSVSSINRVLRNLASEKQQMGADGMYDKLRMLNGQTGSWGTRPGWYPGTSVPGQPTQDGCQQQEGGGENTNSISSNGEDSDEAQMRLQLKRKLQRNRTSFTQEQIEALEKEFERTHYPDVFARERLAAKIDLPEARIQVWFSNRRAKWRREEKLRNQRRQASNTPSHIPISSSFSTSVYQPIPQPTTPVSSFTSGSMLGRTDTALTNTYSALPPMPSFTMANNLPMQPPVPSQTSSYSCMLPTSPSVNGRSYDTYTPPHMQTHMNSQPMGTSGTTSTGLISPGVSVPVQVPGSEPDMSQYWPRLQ
How it was run: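 HepG2 cells transiently transfected with cis-promoter-driven multiplexed reporter units sensing endogenous transcription factor activity; 24 h chemical exposure. Reporter mRNA quantified by RT-PCR, 6-FAM labelling, HpaI digestion and capillary electrophoresis; bidirectional fit versus DMSO baseline.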

[10] = ATG_PPRE_CIS: Attagene CIS-FACTORIAL HepG2 Assay for human Peroxisome Proliferator-activated Response Element (PPRE) (AID 2282958); conditions: HepG2 PPRE cis-element reporter, Attagene transcription factor profiling; actives raise or lower the signal
How it was run: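 Multiplexed reporter transcription units under cis-regulatory promoters were transfected into HepG2 cells to capture endogenous factor activity. A 24 h incubation preceded RNA isolation and fluorescent RT-PCR fragment analysis.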

[11] = ATG_RORE_CIS: Attagene CIS-FACTORIAL HepG2 Assay for human RAR-related Orphan Receptor Element (RORE) (AID 2282959); conditions: HepG2 Attagene cis-factorial RORE reporter, mRNA; actives raise or lower the signal
How it was run: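 Fluorescence intensity of reporter-specific cDNA fragments, separated by capillary electrophoresis, gives the signal. Source: HepG2 liver cells transiently transfected with cis-element reporters and exposed 24 h; DMSO-normalized bidirectional fit.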

[12] = ATG_Sox_CIS: Attagene CIS-FACTORIAL HepG2 Assay for human SRY-box transcription factor (SOX) (AID 2282960); conditions: HepG2 Attagene cis-factorial SOX reporter, mRNA; actives raise or lower the signal
How it was run: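 After 24 h of chemical treatment, transfected HepG2 reporter cells are lysed for total RNA. Transcript levels come from RT-PCR with labelled primer extension and capillary electrophoresis, analysed bidirectionally versus DMSO.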

[13] = target: Transcription factor Sp1 (Homo sapiens) (UniProt P08047); test: ATG_Sp1_CIS: Attagene CIS-FACTORIAL HepG2 Assay for human Specificity Protein 1 (Sp1) (AID 2282961); conditions: HepG2 Sp1 cis-reporter transcription, actives raise or lower the signal
Transcription factor Sp1 (Homo sapiens), sequence (P08047 whole entry, looked up): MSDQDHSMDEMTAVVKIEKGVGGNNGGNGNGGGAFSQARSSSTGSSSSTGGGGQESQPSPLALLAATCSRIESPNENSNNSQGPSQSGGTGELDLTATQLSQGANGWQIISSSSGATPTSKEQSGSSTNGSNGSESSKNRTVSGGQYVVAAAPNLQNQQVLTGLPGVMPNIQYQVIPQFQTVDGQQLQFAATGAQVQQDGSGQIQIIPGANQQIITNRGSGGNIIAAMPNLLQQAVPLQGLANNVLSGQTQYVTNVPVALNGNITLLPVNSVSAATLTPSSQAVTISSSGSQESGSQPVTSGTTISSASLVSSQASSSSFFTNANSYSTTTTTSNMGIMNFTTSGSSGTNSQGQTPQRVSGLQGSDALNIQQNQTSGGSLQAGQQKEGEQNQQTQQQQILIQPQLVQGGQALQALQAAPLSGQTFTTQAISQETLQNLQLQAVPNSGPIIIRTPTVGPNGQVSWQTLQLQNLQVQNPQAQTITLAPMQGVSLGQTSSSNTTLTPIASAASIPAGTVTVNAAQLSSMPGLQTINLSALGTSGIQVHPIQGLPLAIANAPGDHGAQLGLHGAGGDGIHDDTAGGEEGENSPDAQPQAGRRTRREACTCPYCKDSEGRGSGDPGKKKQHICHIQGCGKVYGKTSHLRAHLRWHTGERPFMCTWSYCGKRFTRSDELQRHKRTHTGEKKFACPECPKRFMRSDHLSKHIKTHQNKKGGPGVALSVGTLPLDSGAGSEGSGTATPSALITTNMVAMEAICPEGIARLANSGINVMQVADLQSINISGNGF
How it was run: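 Sp1-driven reporter mRNA, read as capillary electrophoresis fluorescence after RT-PCR, in transiently transfected HepG2 cells dosed for 24 h; signal change in either direction relative to DMSO.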

[14] = ATG_SREBP_CIS: Attagene CIS-FACTORIAL HepG2 Assay for human Sterol Regulatory Element Binding (SREBP) (AID 2282962); conditions: HepG2 Attagene cis-factorial SREBP reporter, mRNA; actives raise or lower the signal
How it was run: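 HepG2 cells transiently transfected with multiplexed cis-promoter reporter units sensing endogenous transcription factors; reporter mRNA measured 24 h after dosing by RT-PCR, 6-FAM labeling, HpaI digestion and capillary electrophoresis. Bidirectional fit versus DMSO.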

[15] = target: Signal transducer and activator of transcription 3 (Homo sapiens) (UniProt P40763); test: ATG_STAT3_CIS: Attagene CIS-FACTORIAL HepG2 Assay for human Signal Transducer and Activator of Transcription 3 (STAT3) (AID 2282963); conditions: HepG2, Attagene cis-factorial STAT3 reporter transcription; actives raise or lower the signal
Signal transducer and activator of transcription 3 (Homo sapiens), sequence (P40763 whole entry, looked up): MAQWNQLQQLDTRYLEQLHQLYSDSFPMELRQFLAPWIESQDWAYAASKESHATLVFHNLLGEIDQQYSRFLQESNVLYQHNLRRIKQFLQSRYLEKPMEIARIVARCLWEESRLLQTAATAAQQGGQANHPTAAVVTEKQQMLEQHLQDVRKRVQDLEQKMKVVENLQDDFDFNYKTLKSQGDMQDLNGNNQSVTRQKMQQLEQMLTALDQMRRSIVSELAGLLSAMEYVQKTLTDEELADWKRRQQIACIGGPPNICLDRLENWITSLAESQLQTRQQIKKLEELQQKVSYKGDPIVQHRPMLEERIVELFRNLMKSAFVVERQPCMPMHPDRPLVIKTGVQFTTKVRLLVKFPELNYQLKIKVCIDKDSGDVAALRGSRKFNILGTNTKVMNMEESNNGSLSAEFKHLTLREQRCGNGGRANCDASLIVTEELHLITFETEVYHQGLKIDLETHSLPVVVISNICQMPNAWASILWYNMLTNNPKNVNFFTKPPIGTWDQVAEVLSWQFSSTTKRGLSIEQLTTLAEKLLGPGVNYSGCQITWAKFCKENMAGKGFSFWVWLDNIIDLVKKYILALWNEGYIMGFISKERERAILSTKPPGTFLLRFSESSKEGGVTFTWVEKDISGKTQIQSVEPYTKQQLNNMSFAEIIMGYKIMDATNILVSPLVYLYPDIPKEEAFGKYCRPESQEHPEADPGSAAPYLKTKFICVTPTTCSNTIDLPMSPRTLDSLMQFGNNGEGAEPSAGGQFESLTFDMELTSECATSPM
How it was run: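 After a 24 h compound incubation, total RNA from MRTU-transfected HepG2 cells was converted to cDNA and reporter sequences PCR-amplified, labelled and profiled by capillary electrophoresis. Gain and loss of signal were referenced to DMSO.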

[16] = ATG_TA_CIS: Attagene CIS-FACTORIAL HepG2 Assay for human TA Basal Promoter (AID 2282964); conditions: HepG2 Attagene CIS-factorial TA basal promoter reporter; actives raise or lower the signal
How it was run: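 Fluorescence from labelled RT-PCR reporter fragments, separated by capillary electrophoresis, gives the signal. Cells: HepG2 transiently carrying multiple reporter units, 24 h chemical dosing. Gain or loss relative to DMSO.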

[17] = ATG_TCF_b_cat_CIS: Attagene CIS-FACTORIAL HepG2 Assay for human T-Cell-Factor with beta-catenin (TCF/b-cat) (AID 2282965); conditions: HepG2 TCF/beta-catenin cis-reporter transcription, actives raise or lower the signal
How it was run: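 Endogenous transcription factor activity is captured through cis-promoter reporter constructs transiently introduced into human HepG2 liver cells. Induced reporter mRNA is measured after 24 h and fitted bidirectionally relative to DMSO.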

[18] = target: Hepatocyte nuclear factor 6 (Homo sapiens) (UniProt Q9UBC0); test: ATG_HNF6_CIS: Attagene CIS-FACTORIAL HepG2 Assay for human Hepatocyte Nuclear Factor 6 (HNF6) (AID 2282952); conditions: HepG2 Attagene cis-factorial HNF6 reporter transcription; actives raise or lower the signal
Hepatocyte nuclear factor 6 (Homo sapiens), sequence (Q9UBC0 whole entry, looked up): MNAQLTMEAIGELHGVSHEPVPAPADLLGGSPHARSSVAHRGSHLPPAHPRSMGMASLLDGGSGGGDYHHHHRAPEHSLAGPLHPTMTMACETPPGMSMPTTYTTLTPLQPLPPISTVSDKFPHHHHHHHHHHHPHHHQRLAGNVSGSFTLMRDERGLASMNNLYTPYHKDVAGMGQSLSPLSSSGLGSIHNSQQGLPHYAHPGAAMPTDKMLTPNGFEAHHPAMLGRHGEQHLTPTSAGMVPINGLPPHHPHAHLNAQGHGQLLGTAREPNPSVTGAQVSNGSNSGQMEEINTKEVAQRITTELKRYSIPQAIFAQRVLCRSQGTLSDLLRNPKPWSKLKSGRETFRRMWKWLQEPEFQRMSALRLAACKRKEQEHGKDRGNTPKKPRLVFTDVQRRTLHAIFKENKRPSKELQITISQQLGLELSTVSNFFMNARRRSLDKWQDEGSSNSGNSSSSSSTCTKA
How it was run: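 Multiplexed mRNA reporter assay in transfected HepG2; 24 h dosing; RT-PCR plus capillary electrophoresis fluorescence; DMSO-referenced bidirectional curve fitting.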

[19] = target: Heat shock factor protein 1 (Homo sapiens) (UniProt Q00613); test: ATG_HSE_CIS: Attagene CIS-FACTORIAL HepG2 Assay for human Heat Shock Transcription Factor 1 (HSE) (AID 2282953); conditions: HepG2 HSE cis-reporter, Attagene RNA transcription; actives raise or lower the signal
Heat shock factor protein 1 (Homo sapiens), sequence (Q00613 whole entry, looked up, the tested form may be a part): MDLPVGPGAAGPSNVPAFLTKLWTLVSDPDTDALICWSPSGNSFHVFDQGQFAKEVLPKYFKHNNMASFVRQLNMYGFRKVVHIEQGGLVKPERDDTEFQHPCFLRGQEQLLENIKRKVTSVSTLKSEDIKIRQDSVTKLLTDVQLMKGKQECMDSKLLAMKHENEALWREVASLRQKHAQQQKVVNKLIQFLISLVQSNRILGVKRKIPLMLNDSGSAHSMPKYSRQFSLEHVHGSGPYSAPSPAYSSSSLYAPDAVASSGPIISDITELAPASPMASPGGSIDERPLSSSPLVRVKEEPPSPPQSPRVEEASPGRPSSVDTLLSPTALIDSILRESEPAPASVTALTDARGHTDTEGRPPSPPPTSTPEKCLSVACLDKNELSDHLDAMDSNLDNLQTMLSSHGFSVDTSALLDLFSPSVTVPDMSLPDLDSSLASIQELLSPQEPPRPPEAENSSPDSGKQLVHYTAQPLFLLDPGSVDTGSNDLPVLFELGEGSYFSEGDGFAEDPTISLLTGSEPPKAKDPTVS
How it was run: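 Endogenous transcription factor activity captured via cis-promoter reporter units transfected into HepG2; treatment lasted 24 h. Fluorescence intensity of reporter fragments analysed with bidirectional curve fitting, DMSO baseline.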

[20] = ATG_PXRE_CIS: Attagene CIS-FACTORIAL HepG2 Assay for human Pregnane X Receptor Element (PXRE) (AID 2282957); conditions: HepG2 Attagene CIS-FACTORIAL PXRE reporter, mRNA; actives raise or lower the signal
How it was run: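 Cells: HepG2, transiently transfected reporter units under cis promoter control. Exposure: 24 h. Detection: reporter mRNA via RT-PCR/CE fluorescence; bidirectional fitting, DMSO-referenced.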

## CCCC(=O)C(C)=O
[1]
  outcome: inactive
[2]
  outcome: inactive
[3]
  outcome: inactive
[4]
  outcome: inactive
[5]
  outcome: inactive
[6]
  outcome: inactive
[7]
  outcome: inactive
[8]
  outcome: inactive
[9]
  outcome: inactive
[10]
  outcome: inactive
[11]
  outcome: inactive
[12]
  outcome: inactive
[13]
  outcome: inactive
[14]
  outcome: inactive
[15]
  outcome: inactive
[16]
  outcome: inactive
[17]
  outcome: inactive

## O=C(O)C[C@H](O)C[C@H](O)/C=C/c1c(C2CC2)nc2ccccc2c1-c1ccc(F)cc1
[1]
  outcome: inactive
[2]
  outcome: inactive
[3]
  outcome: inactive
[4]
  outcome: inactive
[5]
  outcome: inactive
[18]
  outcome: inactive
[19]
  outcome: inactive
[7]
  outcome: inactive
[8]
  outcome: inactive
[9]
  outcome: inactive
[20]
  AC50: 4.9 µM (active)
[10]
  outcome: inactive
[12]
  outcome: inactive
[13]
  outcome: inactive
[14]
  AC50: 0.0712 µM (active)
[15]
  outcome: inactive
[16]
  outcome: inactive
[17]
  outcome: inactive

## CCCCCCCCCCCCCC(=O)O
[1]
  outcome: inactive
[2]
  outcome: inactive
[3]
  outcome: inactive
[5]
  outcome: inactive
[6]
  outcome: inactive
[18]
  outcome: inactive
[7]
  outcome: inactive
[8]
  outcome: inactive
[9]
  outcome: inactive
[20]
  outcome: inactive
[12]
  outcome: inactive
[13]
  outcome: inactive
[14]
  AC50: 54.9 µM (active)
[15]
  outcome: inactive
[16]
  outcome: inactive
[17]
  outcome: inactive

## Clc1cccc(Cl)n1
[1]
  outcome: inactive
[2]
  outcome: inactive
[3]
  outcome: inactive
[4]
  outcome: inactive
[5]
  outcome: inactive
[18]
  outcome: inactive
[7]
  outcome: inactive
[8]
  outcome: inactive
[9]
  outcome: inactive
[20]
  outcome: inactive
[10]
  outcome: inactive
[11]
  outcome: inactive
[12]
  outcome: inactive
[13]
  outcome: inactive
[15]
  outcome: inactive
[16]
  outcome: inactive
[17]
  outcome: inactive

## NCCCN1CCOCC1
[1]
  outcome: inactive
[2]
  outcome: inactive
[3]
  outcome: inactive
[4]
  outcome: inactive
[5]
  outcome: inactive
[18]
  outcome: inactive
[19]
  outcome: inactive
[7]
  outcome: inactive
[8]
  outcome: inactive
[9]
  outcome: inactive
[10]
  outcome: inactive
[12]
  outcome: inactive
[13]
  outcome: inactive
[15]
  outcome: inactive
[17]
  outcome: inactive

## O=C(O)c1snc(Cl)c1Cl
[1]
  outcome: inactive
[2]
  outcome: inactive
[3]
  AC50: 136 µM (active)
[4]
  outcome: inactive
[5]
  outcome: inactive
[18]
  AC50: 153 µM (active)
[19]
  AC50: 158 µM (active)
[7]
  AC50: 161 µM (active)
[8]
  outcome: inactive
[9]
  AC50: 188 µM (active)
[10]
  outcome: inactive
[12]
  AC50: 173 µM (active)
[13]
  outcome: inactive
[14]
  outcome: inactive
[15]
  outcome: inactive
[17]
  AC50: 167 µM (active)

## C#C[C@]1(O)CC[C@H]2[C@@H]3CCC4=Cc5oncc5C[C@]4(C)[C@H]3CC[C@@]21C
[1]
  AC50: 23.5 µM (active)
[2]
  outcome: inactive
[3]
  AC50: 31.2 µM (active)
[4]
  outcome: inactive
[5]
  outcome: inactive
[18]
  AC50: 60.9 µM (active)
[19]
  AC50: 58.2 µM (active)
[7]
  AC50: 27.3 µM (active)
[8]
  AC50: 5.83 µM (active)
[9]
  AC50: 20.1 µM (active)
[20]
  AC50: 8.09 µM (active)
[10]
  outcome: inactive
[11]
  outcome: inactive
[12]
  AC50: 61.3 µM (active)
[13]
  AC50: 57.6 µM (active)
[14]
  AC50: 14.8 µM (active)
[15]
  outcome: inactive
[16]
  AC50: 8.11 µM (active)
[17]
  AC50: 22 µM (active)
